Source: PubChem BioAssay (Tox21)
Results filed as inconclusive are left out. Entries that show only a call come without a potency. The source made the active and inactive calls. The call rests on the fitted dose curve.

Experiment: qHTS assay for small molecule disruptors of the mitochondrial membrane potential - cell viability (AID 720634);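 further: human HepG2 liver cancer cells; nearly all actives have a fitted effect of over 20% in size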
Details: HepG2 viability, ATP luminescence (CellTiter-Glo), 1 h; series mostly up to 83.2 µM; activity change, negative = cytotoxicity: at the top concentration
Text: U.S. Tox21 Program National Center for Advancing Translational Sciences [NCATS] NIH Chemical Genomics Center [NCGC] U.S. Environmental Protection Agency [EPA] National Institutes of Environmental Health Sciences [NIEHS] National Toxicology Program [NTP] U.S. Food and Drug Administration [FDA] Tox21 Assay Overview: Mitochondrial membrane potential (MMP), one of the parameters for mitochondrial function, is generated by mitochondrial electron transport chain that creates an electrochemical gradient by a series of redox reactions. This gradient drives the synthesis of ATP, a crucial molecule for various cellular processes. Measuring MMP in living cells is commonly used to assess the effect of chemicals on mitochondrial function; decreases in MMP can be detected using lipophilic cationic fluorescent dyes. […] The dye accumulates in the mitochondria of healthy cells as aggregates, with red fluorescence. The mitochondrial potential decreases and the dye could not accumulate in the mitochondria and remains in the cytoplasm in monomers, with green fluorescence. In addition to the mitochondrial potential assay, these cells were also used to test the cytotoxicity by determining the cell viability in the culture based on the quantitation of ATP present. The cytotoxicity was measured in the same assay well of MMP assay.
Tox21 Assay Protocol Summary: 2,000 HepG2 cells in 5 uL/well were dispensed into black, clear-bottom 1536-well plates using a Multidrop Combi (Thermo Scientific) dispenser. The assay plates were incubated for an overnight at 37 C to allow cells to attach to the wells, followed by the transfer of 23 nL compound or DMSO vehicle by a pin tool (Kalypsys). The plates were incubated for 1 hr at 37 C and 5% CO2, followed by the addition of 5 uL of 2X m-MPI dye into each well using Flying Reagent Dispenser (Aurora Discovery) and then CellTiter-Glo reagent was added at 4 uL/well and incubated 30 min at room temperature. Then luminescence intensity was quantified on a ViewLux CCD-based plate reader.

Row | Compound | Potency | activity change, negative = cytotoxicity
1 | C/C=C/C(=O)N(CC)c1ccccc1C | inactive | 
2 | Cc1ccc(C(C)(C)C)cc1 | inactive | 
3 | Cc1ccc([N+](=O)[O-])c(C)c1 | inactive | 
4 | O=C1OC2(c3ccccc31)c1cc(I)c(O)c(I)c1Oc1c2cc(I)c(O)c1I | inactive | 
5 | Oc1ccc(C(c2ccc(O)cc2)C(Cl)(Cl)Cl)cc1 |  | -7.78% (inactive)
6 | CC1(C)C(C=C(Cl)Cl)C1C(=O)OCc1cccc(Oc2ccccc2)c1 (stereo not given) | inactive | 
7 | C=CC(=O)OCCCC | inactive | 
8 | CC(=O)Oc1c(C)c(C)c2c(c1C)CC[C@@](C)(CCC[C@H](C)CCC[C@H](C)CCCC(C)C)O2 | inactive | 
9 | CCCCCCC(C)O (stereo not given) | inactive | 
10 | COC(=O)CC(=O)OC | inactive | 
11 | CC(C)[N+](C)(CCOC(=O)C1c2ccccc2Oc2ccccc21)C(C)C | inactive | 
12 | CC1(C)NC(=O)N(c2ccc([N+](=O)[O-])c(C(F)(F)F)c2)C1=O |  | -8.59% (inactive)
13 | CCCCCCCCCCC(CO)CCCCCCCC (stereo not given) | inactive | 
14 | Cc1ccc(C(C)(C)C)c(O)c1 |  | -16.6% (inactive)
15 | CCCN1C=CN(C)C1 | inactive | 
16 | Nc1ccc(O)c(N)c1 | inactive | 
17 | NC[C@H](O)c1ccc(O)c(O)c1 | inactive | 
18 | O=[Se](O)O |  | 2.86% [at 39.1 µM] (inactive)
19 | CC(C)[C@@H]1CC[C@@H](C)CC1=O | inactive | 
20 | Cc1cccc(Nc2ccccc2C(=O)O)c1C | inactive | 

Row | Compound | Potency | activity change, negative = cytotoxicity
21 | CC1(C)O[C@@H]2C[C@H]3[C@@H]4C[C@H](F)C5=CC(=O)C=C[C@]5(C)[C@@]4(F)[C@@H](O)C[C@]3(C)[C@]2(C(=O)CO)O1 | inactive | 
22 | CC(=O)OC(C)C | inactive | 
23 | ClC/C=C/CCl | inactive | 
24 | OC[C@H]1O[C@@H]2O[C@H]3[C@H](O)[C@@H](O)[C@@H](O[C@H]4[C@H](O)[C@@H](O)[C@@H](O[C@H]5[C@H](O)[C@@H](O)[C@@H](O[C@H]6[C@H](O)[C@@H](O)[C@@H](O[C@H]7[C@H](O)[C@@H](O)[C@@H](O[C@H]1[C@H](O)[C@H]2O)O[C@@H]7CO)O[C@@H]6CO)O[C@@H]5CO)O[C@@H]4CO)O[C@@H]3CO | inactive | 
25 | CCc1cccc2c3c([nH]c12)C(CC)(CC(=O)O)OCC3 (stereo not given) | inactive | 
26 | c1ccc2ncccc2c1 | inactive | 
27 | C=C1C[C@H]2[C@@H]3C=C(C)C4=CC(=O)CC[C@]4(C)[C@H]3CC[C@]2(C)[C@@]1(OC(C)=O)C(C)=O | inactive | 
28 | C[C@]12C=CC(=O)C=C1CC[C@H]1[C@@H]3C[C@@H](O)[C@](O)(C(=O)CO)[C@@]3(C)C[C@H](O)[C@@]12F | inactive | 
29 | Cc1ccc(S(=O)(=O)NCl)cc1 | inactive | 
30 | COC(=O)C(C)Oc1ccc(Oc2ncc(C(F)(F)F)cc2Cl)cc1 (stereo not given) | inactive | 
31 | C=C[C@H]1CN2CC[C@H]1C[C@H]2[C@H](O)c1ccnc2ccc(OC)cc12 | inactive | 
32 | C=C[C@H]1CN2CC[C@H]1C[C@@H]2[C@@H](O)c1ccnc2ccc(OC)cc12 | inactive | 
33 | Brc1nc2ccccc2s1 | inactive | 
34 | CN(Cc1cnc2nc(N)nc(N)c2n1)c1ccc(C(=O)N[C@@H](CCC(=O)O)C(=O)O)cc1 |  | -1.9% (inactive)
35 | CCCCCC=O | inactive | 
36 | CC[C@]12CCCN3CCc4c(n(c5ccccc45)[C@@](O)(C(=O)OC)C1)[C@@H]32 | inactive | 
37 | NCCS(=O)(=O)O | inactive | 
38 | COc1ccc(C(=O)c2ccccc2O)c(O)c1 | inactive | 
39 | CC(C)(Oc1ccc(Cl)cc1)C(=O)O | inactive | 
40 | C=C[Si](OCCOC)(OCCOC)OCCOC | inactive | 
